GLP1R inv ag – acts as inverse agonist at human GLP-1 receptor; HEK293 GLP-1R CRE-luciferase, luminescence, 24 h; GLP-1R form is constitutively active; P43220; Potency, µM (titrated, usually from 38.3 µM), most hits filed as inhibitors; 1.6% of 410,000 active; also: nearly all actives have a fitted effect of over 55% in size
Target sequence (P43220 whole entry, looked up): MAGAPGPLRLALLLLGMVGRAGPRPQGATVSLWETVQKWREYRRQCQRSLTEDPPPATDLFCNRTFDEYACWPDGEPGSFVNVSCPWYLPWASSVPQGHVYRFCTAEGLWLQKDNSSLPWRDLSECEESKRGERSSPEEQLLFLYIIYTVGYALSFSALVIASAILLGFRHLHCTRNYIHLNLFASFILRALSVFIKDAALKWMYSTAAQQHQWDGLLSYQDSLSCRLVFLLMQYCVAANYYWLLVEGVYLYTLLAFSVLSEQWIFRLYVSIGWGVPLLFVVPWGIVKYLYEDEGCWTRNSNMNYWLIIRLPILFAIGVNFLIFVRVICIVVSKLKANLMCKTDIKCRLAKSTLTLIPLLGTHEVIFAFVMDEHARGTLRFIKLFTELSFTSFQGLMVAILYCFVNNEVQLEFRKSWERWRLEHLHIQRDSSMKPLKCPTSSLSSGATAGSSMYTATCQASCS
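HEK293 cells stably co-expressing constitutively active GLP-1R and a cAMP-responsive luciferase reporter were seeded in DMEM with 10% Nu serum, given compounds after 12 h, and incubated 24 h at 37 deg C. Luminescence was then read.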
BRCA1 expr up – activators of BRCA1 expression; Potency, µM (doses to about 46.1 µM), most hits filed as activators; 1.1% of 380,000 active; MCF7-BRCA1-FFLuc reporter, luminescence, 48 h; response scale: scaled: vehicle 0%, 10 µM genistein 100%; AID 624202; also: nearly all actives have a fitted effect of over 80% in size
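Reporter cells (MCF7, BRCA1 promoter-firefly luciferase) received library compounds across a concentration series for 48 h. End-point luminescence was measured and concentration-effect curves derived after normalization.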
HEK293 tox – cytotoxicity in counter-screen for GLP-1R inverse agonists; HEK293 cAMP-luciferase reporter cells, luminescence, 24 h; 0.13% of 410,000 active; Potency, µM (series often up to 38.3 µM), usual class: inhibitors; AID 624418;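 also: loss of luciferase light is scored as toxicity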
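Quantitative HTS format, 1536 wells, 200 cells/uL seeded. Compounds: 23 nL, 24 h, 37 °C. Detection: luciferase reagent, luminescence at 12 min RT; decreased signal taken as cytotoxic.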
a7 integrin act – activates integrin-mediated alleviation for muscular dystrophy; alpha7betagal myoblasts, beta-gal FDG fluorescence, 48 h; Potency, µM (top dose mostly 38.3 µM), most hits filed as activators; 0.064% of 350,000 active; also: nearly all actives have a fitted effect of over 60% in size
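Alpha7betagal+/- myoblasts (passage 13) were plated 16-24 hr, then exposed to compounds (1:260 dilution of DMSO stock) for 48 hours at 37C. After MPER lysis, β-galactosidase reporter activity was read as FDG fluorescence (ex 480/em 540) after 30 minutes.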
GLP1R ag – agonists of human GLP-1 receptor; Potency, µM (titrated, usually from 45.6 µM), most hits filed as activators; P43220; AID 624172; 0.007% of 380,000 active; HEK293 GLP-1R CRE-luciferase, luminescence, 4-6 h; cells express a hypersensitive GLP-1R form
Numbers stand for hits; 0 = inactive; ? = inconclusive; - = not tested or not shown; [ ] = another dose, or the depositor's remark. Sampled rows, rich in hits. Any-hit rate of the full collection: about 2.7%. Calls follow the shape of the dose curve; as a rule, active = well fitted curve in the direction sought with a large enough effect; inconclusive = small, poorly fitted or top-dose-only effect, or another doubt; inactive = no such curve, though single readings can be large; an effect the other way counts as inactive or inconclusive.

SMILES	GLP1R inv ag	BRCA1 expr up	HEK293 tox	a7 integrin act	GLP1R ag
CCCOc1ccc(-c2nonc2NC(=O)c2oc3ccc(C)cc3c2C)cc1OCCC	0	-	0	-	-
CN1C(=O)/C(=C2/C=Cc3ccccc3N2CCCS(=O)(=O)O)SC1=S	0	0	8.9µM	0	0
CC(=O)Oc1ccc(/C=N/NC(=S)Nc2ccccc2)cc1	?	11µM	0[1.53 µM]	0	0
Cc1ccc(NC(=O)/C=C\C(=O)N(c2ccc(C(C)C)cc2)C(C(=O)NCc2ccco2)c2ccc(F)cc2)cc1 (configuration not stated)	?	-	0	-	-
N[C@@H](C(=O)N[C@@H]1C(=O)N2C(C(=O)O)=C(CSc3cn[nH]n3)CS[C@H]12)c1ccc(O)cc1	-	-	-	-	0
Cc1ccc(C)c(OCc2cc(C(=O)N3C[C@@H](C)O[C@@H](C)C3)no2)c1	?	4.5µM	0	0	0
Cc1ccc(OCCn2c(CCNC(=O)C(C)C)nc3ccccc32)cc1	7.9µM	0	0	0	0
COc1ccccc1/C=C/C1(C(=O)NC2CCCC2)CC(=O)N1c1ccccc1 (configuration not stated)	3.2µM	0	0	0	0
Cc1cc2nc(-c3ccccc3)cc(=O)n2[nH]1	0	10µM	0	?	0
Cc1ccc(S(=O)(=O)N2CCCC(C(=O)NCc3ccc4c(c3)OCO4)C2)cc1 (configuration not stated)	?	0	0	0	0
C[C@@]12C(=O)Nc3ccc(Cl)cc3C(=O)N1[C@H]1c3cc(Cl)ccc3OC[C@@H]1[C@@H]2c1ccccc1	?	0	0	0	0
Cc1ccc(NC(=O)c2cn(-c3ccccc3)nc2-c2ccccc2)cc1	?	-	0	-	-
CCC(C)NC(=S)Nc1ccc2nc(N3CCOCC3)cc(C)c2c1 (configuration not stated)	0	0	0	0	0
CCOc1ccc(S(=O)(=O)N(CC(=O)N2CCc3ccccc32)Cc2ccco2)cc1	8.9µM	0	0	0	0
CN(C)CCNc1nc2sc3c(c2c(=O)n1Cc1ccccc1)CCCCC3	1.1µM	0	?	0	0
CCCOc1ccc(OC(=O)c2cn(-c3ccc(OC)cc3)c(=O)c3ccccc23)cc1	0	-	0	-	-
CN(Cc1ccc(F)cc1)C(=O)CCc1nnc(-c2ccccc2)o1	0	14µM	0	0	0
COc1cc(Cl)ccc1OCc1cc(C(=O)N2CCN(C)C(=O)[C@@H]2C)no1	0	10µM	0	0	0
CCCOc1ccc(C2CC(=O)Nc3c2c(=O)n(C)c(=O)n3C)cc1OC (configuration not stated)	0	0	0	-	0
CC(NC(=O)c1ccc(NC(=O)c2nsc3ccccc23)cc1)c1ccccc1 (configuration not stated)	?	-	0	-	-
COc1ccc(Oc2cnc3ccccc3n2)cc1	?	11µM	0	0	0
O/N=C(/CI)c1ccc2ccccc2c1	-	0	-	-	-
COc1ccc(CNC(=O)c2ccc(Cl)c(S(=O)(=O)N3CCCCCC3)c2)cc1	10µM	0	0	0	0
CCCCOC(=O)Nc1ccc(C(C)C)cc1	?	11µM	0	0	0
CC(C)(C)c1ccc(-c2nnc(SCCC#N)n2C2CCCC2)cc1	10µM	0	0	0	0
SMILES	GLP1R inv ag	BRCA1 expr up	HEK293 tox	a7 integrin act	GLP1R ag
Nc1cc(N)nc(SCCOc2ccccc2)n1	0	13µM	0	0	0
CCN1CCN(c2cc(C)c3cc(NC(=O)c4cc(OC)cc(OC)c4)ccc3n2)CC1	0	6.3µM	?	0	0
Cc1cc(C)cc(NS(=O)(=O)c2ccc(-c3cc(C)no3)cc2)c1	3.55µM	-	0	-	-
COc1cccc(OC)c1C(=O)Nc1ccc(-c2nc3ncccc3o2)cc1	0	-	0	-	-
COc1ccc(C(CNC(=O)CCNS(=O)(=O)c2ccc(Br)cc2)N2CCCC2)cc1 (configuration not stated)	?	0	0	0	0
CC(C)c1ccc(OCC(=O)N2CCCCCC2)c(Br)c1	?	10µM	0	0	0
CN(C)c1ccc(CNC(=O)CCNS(=O)(=O)c2cc(Br)cnc2N)cc1	4.5µM	0	0	0	0
c1cnc(SCCCOc2ccc3ccccc3c2)nc1	0	11µM	0	0	0
Cn1cc(S(=O)(=O)N2CCCCC2)cc1C(=O)N1CCN(c2ccc(F)cc2)CC1	0	0	0	-	0
Cc1cccc(NC(=O)NCc2ccc3[nH]c(C)cc3c2)c1	0	0	0	0	0
CC(=O)N1CCC(N(Cc2ccc(C)o2)C(=O)Nc2ccc(C)cc2)CC1	0	-	0	-	-
Cc1cc(C)nc(Nc2ccc(C(=O)O)cc2)n1	0	2.8µM	0	0	0
CCCCOC(=O)c1ccc(NC(=O)c2ccccc2OC)cc1	?	0	0[1.53 µM]	0	0
COc1ccc(C(=O)/C(=C/O)N=Nc2ccc(F)cc2)cc1	10µM	0	?	0	0
CN(C(=O)CSc1nc2ccc(NC(=O)COc3ccc(F)cc3)cc2s1)c1ccccc1	11µM	-	?	-	-
O=[N+]([O-])c1ccc(CN2CCOCCOCCN(Cc3ccc([N+](=O)[O-])cc3)CCOCC2)cc1	10µM	0	0	0	0
Fc1ccc2c(c1)Sc1ccc(Cl)cc1CC2N1CCN(CCC2OCCO2)CC1 (configuration not stated)	3.5µM	0	?	0	0
Cc1ccc(S(=O)(=O)N2CCN(c3nc(-n4ccnc4)nc4ccccc34)CC2)cc1	-	0	-	-	-
C=C(C)COc1ccc(-c2[nH]ncc2-c2ccc(OC)cc2)c(O)c1	11µM	0	0	0	0
Cc1ccc(S(=O)(=O)C(CNC(=O)C(=O)NCCc2ccccc2)c2cccs2)cc1 (configuration not stated)	0	-	0	-	-
CC1CC(C)CN(c2oc(Cc3ccccc3)nc2C#N)C1 (configuration not stated)	11µM	0	0	0	0
CCOC(=O)c1ccc(Nc2ncnc3c2cnn3C)cc1	0	0	?	0	0
CC(C)(C)C1CCc2c(sc(NC(=O)c3cccs3)c2C(=O)N2CCCCC2)C1 (configuration not stated)	3.5µM	0	0	0	0
COc1cccc(OCCSc2nc(N)cc(N)n2)c1	0	0	0	0	0
COc1cccc(NCc2cc(=O)oc3cc(C)c(C(C)C)cc23)c1	11µM	0	0	0	0
SMILES	GLP1R inv ag	BRCA1 expr up	HEK293 tox	a7 integrin act	GLP1R ag
CN(C)S(=O)(=O)c1ccc(C(=O)Nc2ccc3ncccc3c2)cc1	0	13µM	0	0	0
CCN1CCc2c(sc(-n3cccc3)c2C(C)NC(=O)Nc2ccccc2C)C1 (configuration not stated)	0	-	0	-	-
CN(CC1(C)CCCO1)S(=O)(=O)c1ccc(Cl)c(S(N)(=O)=O)c1 (configuration not stated)	-	-	-	-	0
Cc1cc(C)n(CC(O)Cn2c3ccc(Br)cc3c3cc(Br)ccc32)c(=O)n1 (configuration not stated)	11µM	0	0	0	0
Cc1cccc(Nc2ncc3c(n2)CC(C)CC3=O)c1 (configuration not stated)	0	5µM	0	0	0
CCOC(=O)c1nn(-c2ccccc2)c(-c2ccccc2)c1C(=O)c1ccccc1	2.8µM	0	0	0	0
COC(=O)N/N=C\c1ccc(OC/C=C/c2ccccc2)cc1	0	7.1µM	0	0	0
C(=C\c1ccnc2ccccc12)/c1ccc2c(c1)OCO2	-	0	-	-	-
Cc1cccc2cc(C#N)c(NCCNS(=O)(=O)c3ccccc3)nc12	0	0	0	0	0
CCOC(=O)c1cc(-c2ccccc2)n(CCCC(=O)Nc2ccc(CC)cc2)c1C	10µM	-	0	-	-

Compound activity from PubChem BioAssay.
